Only some compounds are listed: those with a hit (about 27% of all), similar ones and a draw of the others.
CYP2C9 activ = CYP2C9 (human) activation | actives 1.4% (n = 96,000) | activation factor at 5 µM | recombinant CYP2C9, luciferin-H conversion, luminescence; hits give high values; factor 1 = untreated enzyme, 0 = blocked | P11712;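 active means activation factor of 2 or more for CYP2C9 at a 5 µM dose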
sEH activator = soluble epoxide hydrolase (human) activation. purified human sEH enzymatic activity, activator screen. activation, % at 2 µM. actives 0.04% (n = 91,000). AID 717; in the data active means activation above about 37%
Target sequence (P34913 whole entry, looked up): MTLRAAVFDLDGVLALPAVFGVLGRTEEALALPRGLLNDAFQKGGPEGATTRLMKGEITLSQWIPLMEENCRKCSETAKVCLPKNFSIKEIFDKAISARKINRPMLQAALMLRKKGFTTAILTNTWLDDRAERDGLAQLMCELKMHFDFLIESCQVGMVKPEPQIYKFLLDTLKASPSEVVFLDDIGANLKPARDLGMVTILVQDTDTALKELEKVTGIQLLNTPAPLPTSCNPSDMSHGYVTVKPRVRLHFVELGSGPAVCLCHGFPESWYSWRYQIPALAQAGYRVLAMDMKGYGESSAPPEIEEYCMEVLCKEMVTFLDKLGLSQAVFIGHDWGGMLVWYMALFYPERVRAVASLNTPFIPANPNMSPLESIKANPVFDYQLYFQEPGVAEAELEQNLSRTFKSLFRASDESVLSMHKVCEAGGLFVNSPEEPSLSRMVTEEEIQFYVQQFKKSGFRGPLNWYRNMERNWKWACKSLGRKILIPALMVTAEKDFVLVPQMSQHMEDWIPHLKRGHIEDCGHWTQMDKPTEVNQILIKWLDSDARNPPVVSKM
CYP2C9 inh = inhibitors of human CYP2C9 | CYP2C9 Supersomes, luciferin-H conversion, luminescence | inhibition, % at 5 µM | actives 20% (n = 96,000);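 active means blocking of liver enzyme CYP2C9 beyond about 50% at 5 µM, limit read from the data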
sEH inhibitor = inhibitors of human soluble epoxide hydrolase; P34913; recombinant human sEH enzymatic activity assay; inhibition, % at 2 µM; actives 0.34% (n = 91,000); AID 707; in the data active means inhibition above about 80%
CYP2C19 inhib = blocks human cytochrome P450 2C19 | P33261 | CYP2C19 Supersomes, luciferin-H EGE luminescence, 30 min | inhibition, % at 5 µM | actives 21% (n = 96,000);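 active means CYP2C19 inhibition above a set limit at 5 µM in the primary screen, cut at about 50% in these data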
CYP2C19 act = increases human CYP2C19 enzyme activity; P33261; recombinant CYP2C19, luciferin-H EGE luminescence; hits give high values; 0 = fully inhibited enzyme, 1 = untreated enzyme; activation factor at 5 µM; 96,000 tested, under 10 active; AID 1025;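 active means activation factor of at least 2 at 5 µM in the primary screen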
Large screens that a line does not name were inactive.

COc1ccc(NC2CC(=O)NC2=O)cc1 (stereo unspecified)	none
Cc1cc(C)c2cc(C#N)c(N3CCCN(S(=O)(=O)c4ccccc4)CC3)nc2c1	none (no result: CYP2C9 activ, CYP2C9 inh, CYP2C19 inhib, CYP2C19 act)
CCCC1(c2ccccc2)NC(=O)N(CC(=O)c2[nH]c(C)c(C(=O)OCC)c2C)C1=O (stereo unspecified)	CYP2C9 inh 98, CYP2C19 inhib 94
COc1ccc(Cl)cc1-n1c(C)cc(C=O)c1C	CYP2C9 inh 60.1, CYP2C19 inhib 87.3
O=C(NCc1ccc(Cl)c(Cl)c1)c1ccco1	none (no result: CYP2C9 activ, CYP2C9 inh, CYP2C19 inhib, CYP2C19 act)
CCCC(=O)c1c(NC(C)C)cc(C)oc1=O	CYP2C9 activ 2.2 (no result: sEH activator, sEH inhibitor)
O=C(Nc1nc(-c2ccncc2)cs1)c1ccc(S(=O)(=O)N2CCOCC2)cc1	none
COc1ccc(-c2cc(C(F)(F)F)nc(SCC(=O)NCc3cccs3)n2)cc1	none
Cc1cccc(NC(=O)CN(C)S(=O)(=O)c2cccc3nsnc23)c1C	CYP2C19 inhib 60
COC(=O)Cn1c(C)nc2ccccc21	none
C=C(C)CSc1nnc(-c2cccc(S(=O)(=O)N(C)C)c2)n1-c1cc(OC)ccc1OC	CYP2C9 inh 85, CYP2C19 inhib 86
C=CCNc1nc(N)c(C(=O)c2ccc3c(c2)OCO3)s1	CYP2C19 inhib 90
CC1(C)C(=O)OC(c2ccccc2)C2(CCCC2)C1=O (stereo unspecified)	CYP2C19 inhib 90.3
CS(=O)(=O)N(CC(=O)Nc1ccc2c(c1)OCO2)Cc1ccc(Cl)cc1	CYP2C9 inh 77.4, CYP2C19 inhib 84.4
CC(=O)Nc1cccc(NC(=O)c2sc3ncn(CC(=O)N4CCCCC4)c(=O)c3c2C)c1	CYP2C9 inh 80, CYP2C19 inhib 79 (no result: sEH activator, sEH inhibitor)
O=C1CC(c2ccco2)Cc2nc(Nc3ccc(F)cc3)ncc21 (stereo unspecified)	CYP2C9 inh 59, CYP2C19 inhib 56
Cc1cnc(NC(=O)CSc2ncn(-c3ccccc3)n2)s1	none (no result: CYP2C9 activ, CYP2C9 inh, CYP2C19 inhib, CYP2C19 act)
COc1ccc(/C=N/c2oc(-c3ccccc3)cc2C#N)cc1OC	CYP2C19 inhib 54
CCOC(=O)C1=C(C)NC(=O)NC1c1cc(C)sc1C (stereo unspecified)	none
COc1ccc(OC)c(C(=O)CN2C(=O)NC(C)(c3ccccc3)C2=O)c1 (stereo unspecified)	CYP2C9 activ 2, CYP2C19 inhib 99
Cc1[nH]nc(-c2ccc(O)c(C)c2O)c1-c1cnn(-c2ccccc2)c1	CYP2C9 inh 99.1, CYP2C19 inhib 99.2
Cc1ccc(C2C(C=Nc3c(C)n(C)n(-c4ccccc4)c3=O)=C(c3ccccc3)Oc3ccccc32)cc1 (stereo unspecified)	none
O=C(Nc1ccccc1)N1CCN(Cc2ccc3c(c2)OCO3)CC1	none
Cc1cc(C)nc(NS(=O)(=O)c2ccc(NC(=O)COc3ccccc3)cc2)n1	none
CC(=O)Nc1ccc(C(=O)n2cnc3cc(C)c(C)cc32)cc1	none
c1ccc(CNn2c(N3CCOCC3)nc3ccccc32)cc1	CYP2C19 inhib 69.5
CCOC(=O)C(O)(C1C(=O)CC(C)(C)CC1=O)C(F)(F)F (stereo unspecified)	CYP2C9 inh 93 (no result: sEH activator, sEH inhibitor)
O=C(Nc1cc(S(=O)(=O)N2CCCC2)ccc1Cl)C1=COCCO1	CYP2C19 inhib 52.5
Cn1c(SCCOc2ccc(Cl)cc2)nnc1-c1ccncc1	CYP2C19 inhib 78
COc1ccc(NC(=O)C(c2ccc(OC)cc2)N(C)C(=O)CNC(C)=O)cc1 (stereo unspecified)	none
CCOC(=O)c1sc(NC(=O)Cn2nnc3sc4c(c3c2=O)CCCC4)nc1C	CYP2C9 inh 55
CC1CCN(C(=O)CCc2ccc(S(=O)(=O)NC(C)(C)C)cc2)CC1	CYP2C9 inh 63, CYP2C19 inhib 74
CCS(=O)(=O)c1ccc2c(c1)N(S(=O)(=O)c1ccc(OC)cc1)CC(C(=O)O)O2 (stereo unspecified)	none (no result: CYP2C9 activ, CYP2C9 inh, CYP2C19 inhib, CYP2C19 act)
Cc1ccc(SCc2nc3ccccc3n2CC(=O)Nc2ccccc2)cc1	CYP2C9 inh 84, CYP2C19 inhib 57
CCCCC(C(=O)NC1CCCC1)N(Cc1ccco1)C(=O)Cn1nnc(-c2ccc(F)cc2)n1 (stereo unspecified)	CYP2C9 inh 92.3, CYP2C19 inhib 92.2
CCOC(=O)C1=C(C)NC2=C(C(=O)CC(c3cccs3)C2)C1c1cccs1 (stereo unspecified)	none (no result: CYP2C9 activ, CYP2C9 inh, CYP2C19 inhib, CYP2C19 act)
CC(=O)Nc1ccc(NC(=O)C2CC(=O)N=C(N)S2)cc1 (stereo unspecified)	none
O=C(NCCSc1c[nH]c2ccccc12)c1ccc(Br)o1	CYP2C9 inh 85.8
CCOC(=O)c1ccc(N2CN=C3SCC(=O)N3C2)cc1	none
Cn1c(SCc2nc3ccccc3n2CCO)nc2ccccc21	none (no result: sEH activator, sEH inhibitor)
O=C(c1cc(-c2cccs2)on1)N1CCCc2ccccc21	CYP2C19 inhib 93 (no result: sEH activator, sEH inhibitor)
Cc1cc(NC(=O)C2CC(c3ccc(Cl)cc3)=NO2)no1 (stereo unspecified)	none
C=CCOc1ccc(CNc2nn[nH]n2)cc1OC	CYP2C19 inhib 81
O=C(NCc1n[nH]c(=S)n1-c1ccc(F)cc1)c1ccco1	none
Cc1ccc(C)n1-n1c(C)nc2sc(-c3ccccc3)cc2c1=O	none
Cc1c(NC(=O)N(C)C)c(=O)n(-c2ccccc2)n1C	none (no result: CYP2C9 activ, CYP2C9 inh, CYP2C19 inhib, CYP2C19 act)
O=C(c1ccccc1)n1c(=S)nc2ccccn21	CYP2C19 inhib 79.0 (no result: sEH activator, sEH inhibitor)
CCCCNS(=O)(=O)c1ccc2nc(SCC(=O)c3ccccc3OC)[nH]c2c1	CYP2C9 inh 94, CYP2C19 inhib 94
COc1cccc(OC)c1C(=O)N1CCN(Cc2ccccc2C)CC1	CYP2C9 inh 74, CYP2C19 inhib 79
CC(=O)Nc1ccc2c(c1)ncn2C1CCCCC1	none (no result: CYP2C9 activ, CYP2C9 inh, CYP2C19 inhib, CYP2C19 act)
CCC(=O)N[C@@H]1CC(C(C)(C)NC(=O)CC)CC=C1C (stereo partly specified)	none (no result: sEH activator, sEH inhibitor)
COc1nn(CC(=O)N2N=C(C)CC2(O)C(F)F)cc1[N+](=O)[O-] (stereo unspecified)	none (no result: CYP2C9 activ, CYP2C9 inh, CYP2C19 inhib, CYP2C19 act)
COc1ccc(C(=O)N2CCCCC2)cc1S(=O)(=O)Nc1cccc(C(=O)O)c1	none (no result: CYP2C9 activ, CYP2C9 inh, CYP2C19 inhib, CYP2C19 act)
Cn1cnc2cc(NC(=O)c3ccc(Cl)cc3)ccc21	none (no result: CYP2C9 activ, CYP2C9 inh, CYP2C19 inhib, CYP2C19 act)
CCCc1nc2oc3c(NCc4ccccn4)ncnc3c2c2c1COC(C)(C)C2	CYP2C9 inh 52 (no result: sEH activator, sEH inhibitor)
CCOC(=O)C(NC(C)=O)(Nc1ccc(S(=O)(=O)Nc2cc(C)nc(C)n2)cc1)C(F)(F)F (stereo unspecified)	none
CCOc1ccc(S(=O)(=O)NCCN2CCOCC2)c2ccccc12	CYP2C19 inhib 76
Cc1nonc1NCn1nnc2ccccc21	none
CCN(CC)CCNC(=O)CS(=O)Cc1nc(-c2ccc(C)cc2)oc1C (stereo unspecified)	none
COc1ccccc1CNC(=O)C(C)NS(=O)(=O)c1ccccc1 (stereo unspecified)	none
CCC(c1nnnn1C1CCCC1)N1CCN(c2ccccc2F)CC1 (stereo unspecified)	CYP2C9 inh 55.7
COc1ccc(NC(=O)c2c(-c3ccccc3Cl)noc2C)c(OC)c1	CYP2C19 inhib 59 (no result: sEH activator, sEH inhibitor)
